{"source": "the supplement of paper PMC9135407", "system": "primary human hepatic stellate cells (donor 1)", "assay": "scaled lipid accumulation score (0 = DMSO-like, 1 = nortriptyline-like); higher = stronger HSC inactivation (lipid re-accumulation), active = hit call of the paper", "conditions": "48 h", "key": {"[1]": {"conditions": "library stock concentration: 1 mM"}, "[2]": {"conditions": "library stock concentration: 10 mM"}, "[3]": {"conditions": "library stock concentration: 3.33 mM"}}, "note": "Counter-ions that a name gives are not always drawn. Out of some 5,800 compounds screened, about 620 (11%) showed activity. For the sample, actives were picked, then their nearest neighbours and some compounds at random. Values without a mark were called inactive.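 Rule for the calls: active = score above a cut-off or among the top three wells of a plate; in these data no inactive exceeds 0.85.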", "data": [{"smiles": "CCCCCCCCCCCCCCC(F)C(=O)O", "note": "(stereo unspecified) [2-Fluoropalmitic acid]", "values": [{"measurement": "scaled lipid accumulation score", "setting": "[1]", "value": "≤ -0.021"}]}, {"smiles": "CCCCCCCCCCCCCCC(F)C(=O)O", "note": "(stereo unspecified) [2-Fluoropalmitic Acid]", "values": [{"measurement": "scaled lipid accumulation score", "setting": "[1]", "value": "≤ 0"}]}, {"smiles": "CCCCCC(=O)/C=C/[C@H]1[C@H](O)CC(=O)[C@@H]1C/C=C\\CCCC(=O)O", "note": "[15-keto Prostaglandin E2]", "values": [{"measurement": "scaled lipid accumulation score", "setting": "[1]", "value": "≤ 0"}]}, {"smiles": "CO[C@@H]1[C@@H](O[C@@H]2O[C@H](C)[C@@H](O[C@H]3C[C@@](C)(O)[C@@H](OC(=O)CC(C)C)[C@H](C)O3)[C@H](N(C)C)[C@H]2O)[C@@H](CC=O)C[C@@H](C)[C@@H](O)/C=C/C=C/C[C@@H](C)OC(=O)C[C@H]1O", "values": [{"measurement": "scaled lipid accumulation score", "setting": "[2]", "value": 0.014}]}, {"smiles": "CCCCCC(O)C=CC1C(O)CC(O)C1CCCCCCC(=O)O", "note": "(stereo unspecified) [Prostaglandin  F1a]", "values": [{"measurement": "scaled lipid accumulation score", "setting": "[1]", "value": "≤ -0.021"}]}, {"smiles": "COc1cc(/C=C(\\C#N)C(=O)Nc2nnc(C(F)(F)F)s2)ccc1OCc1ccc(C(F)(F)F)cc1C(F)(F)F", "values": [{"measurement": "scaled lipid accumulation score", "setting": "[2]", "value": "≤ 0"}]}, {"smiles": "O=c1cc(-c2ccc(O)cc2)oc2c([C@@H]3O[C@H](CO)[C@@H](O)[C@H](O)[C@H]3O)c(O)cc(O)c12", "note": "[Vitexin]", "values": [{"measurement": "scaled lipid accumulation score", "value": "≤ 0"}]}, {"smiles": "CN(C)c1ccc2nc3ccc(=[N+](C)C)cc-3sc2c1", "note": "[Methylene blue]", "values": [{"measurement": "scaled lipid accumulation score", "setting": "library stock concentration: 5.9 mM", "value": 0.252}]}, {"smiles": "CCCCCCCC/C=C\\CCCCCCCC(=O)c1nc2ncccc2o1", "note": "[Oleoyl Oxazolopyridine]", "values": [{"measurement": "scaled lipid accumulation score", "setting": "[1]", "value": 0.017}]}, {"smiles": "O=C1c2ccccc2C(=O)c2c1ccc(O)c2O", "note": "[Alizarin]", "values": [{"measurement": "scaled lipid accumulation score", "setting": "[3]", "value": "≤ 0"}, {"measurement": "scaled lipid accumulation score", "setting": "[2]", "value": "≤ 0"}]}, {"smiles": "CC(C)=CCC1=C(O)C(=O)c2ccccc2C1=O", "note": "[Lapachol]", "values": [{"measurement": "scaled lipid accumulation score", "setting": "[2]", "value": "≤ 0"}]}, {"smiles": "CC1(C)C(=O)N=C2C1=C(O)C(=O)c1ccccc12", "values": [{"measurement": "scaled lipid accumulation score", "setting": "[2]", "value": "0.923 (active)"}]}, {"smiles": "COc1ccc(/C=C2\\COc3ccc(C)cc3C2=O)cc1O", "values": [{"measurement": "scaled lipid accumulation score", "setting": "[2]", "value": 0.275}]}, {"smiles": "CC1(C)C=C(CN2C/C(=C\\c3ccc(F)cc3)C(=O)/C(=C/c3ccc(F)cc3)C2)C(C)(C)N1O", "values": [{"measurement": "scaled lipid accumulation score", "setting": "[3]", "value": 0.264}, {"measurement": "scaled lipid accumulation score", "setting": "[2]", "value": 0.694}]}, {"smiles": "Cc1ccc(/C=C2\\CNC/C(=C\\c3ccc(C)cc3)C2=O)cc1.Cl", "values": [{"measurement": "scaled lipid accumulation score", "setting": "[2]", "value": "1.43 (active)"}]}, {"smiles": "CN(C)CCSSCCNC(=O)C1CCN(C(=O)CSc2ccc(Cl)cc2)CC1", "values": [{"measurement": "scaled lipid accumulation score", "setting": "[3]", "value": "≤ -0.009"}, {"measurement": "scaled lipid accumulation score", "setting": "[2]", "value": "≤ 0"}]}, {"smiles": "CCCCC[C@H](O)/C=C/[C@@H]1[C@@H](C/C=C\\CCCC(=O)NCCO)[C@@H](O)C[C@@H]1O", "note": "[11.beta.-Prostaglandin F2.alpha. Ethanolamide]", "values": [{"measurement": "scaled lipid accumulation score", "setting": "[1]", "value": "≤ 0"}]}, {"smiles": "CCCCC/C=C\\C/C=C\\C/C=C\\C=C\\[C@@H](O)CCCC(=O)O", "values": [{"measurement": "scaled lipid accumulation score", "setting": "library stock concentration: 100 uM", "value": "≤ -0.021"}]}, {"smiles": "CN(C)CCOc1cc(-c2cn[nH]c2)ccc1NC(=O)C1COc2ccccc2O1", "note": "(stereo unspecified) [listing 1 of 2 here]", "values": [{"measurement": "scaled lipid accumulation score", "setting": "[2]", "value": "1.08 (active)"}]}, {"smiles": "O=C(Nc1ccc(-c2cn[nH]c2)cc1)C1COc2ccccc2O1", "note": "(stereo unspecified) [Rho Kinase Inhibitor V]", "values": [{"measurement": "scaled lipid accumulation score", "setting": "[3]", "value": "≤ 0"}]}, {"smiles": "CN(C)CCOc1cc(-c2cn[nH]c2)ccc1NC(=O)C1COc2ccccc2O1", "note": "(stereo unspecified) [listing 2 of 2 here]", "values": [{"measurement": "scaled lipid accumulation score", "setting": "library stock concentration: 400 uM", "value": "≤ -0.005"}, {"measurement": "scaled lipid accumulation score", "setting": "library stock concentration: 2 mM", "value": 0.383}]}, {"smiles": "CCCCCCCCCCCCCCCCCC=CC(=O)O", "note": "[.DELTA.2-cis Eicosenoic Acid]", "values": [{"measurement": "scaled lipid accumulation score", "setting": "[1]", "value": 0.011}]}, {"smiles": "CCCCC/C=C\\C/C=C\\CC/C=C\\CCCC(=O)OCC", "note": "[Pinolenic Acid ethyl ester]", "values": [{"measurement": "scaled lipid accumulation score", "setting": "[1]", "value": "≤ 0"}]}, {"smiles": "CC[C@]1(O)C[C@H]2CN(CCc3c([nH]c4ccccc34)[C@@](C(=O)OC)(c3cc4c(cc3OC)N(C)[C@H]3[C@@](O)(C(N)=O)[C@H](O)[C@]5(CC)C=CCN6CC[C@]43[C@@H]65)C2)C1.O=S(=O)(O)O", "values": [{"measurement": "scaled lipid accumulation score", "setting": "library stock concentration: 9.7 mM", "value": "1.52 (active)"}]}, {"smiles": "CCCCC[C@H](O)/C=C/[C@@H]1[C@H]2C/C(=C/CCCC(=O)O)C[C@H]2C[C@H]1O", "note": "[Carbacyclin]", "values": [{"measurement": "scaled lipid accumulation score", "setting": "[1]", "value": "≤ -0.021"}]}, {"smiles": "N=C(N)c1ccc(N2CCN(C3CCN(CC(=O)O)CC3)CC2)cc1", "values": [{"measurement": "scaled lipid accumulation score", "setting": "[2]", "value": "≤ -0.006"}]}, {"smiles": "CCCCCCCCCCCCC/C=C/[C@@H](O)[C@H](CO)NC(=O)CCCCC", "note": "[C-6 Ceramide]", "values": [{"measurement": "scaled lipid accumulation score", "setting": "[1]", "value": "≤ 0"}]}, {"smiles": "CCCCC/C=C\\C/C=C\\C/C=C\\C/C=C\\CCCCN1C(=O)C=CC1=O", "note": "[N-Arachidonyl Maleimide]", "values": [{"measurement": "scaled lipid accumulation score", "setting": "[1]", "value": "≤ 0"}]}, {"smiles": "CCCCC[C@H](O)CC(=O)CCc1ccc(O)c(OC)c1", "note": "[6-Gingerol]", "values": [{"measurement": "scaled lipid accumulation score", "setting": "library stock concentration: 17 mM", "value": "≤ -0.014"}]}, {"smiles": "Cc1c(-c2cnccn2)ssc1=S", "note": "[Oltipraz]", "values": [{"measurement": "scaled lipid accumulation score", "setting": "library stock concentration: 8.8 mM", "value": 0.01}]}, {"smiles": "N[C@H](CO)C(=O)O", "note": "[D-Serine]", "values": [{"measurement": "scaled lipid accumulation score", "setting": "[2]", "value": "≤ 0"}]}, {"smiles": "CN1CCC(=C2c3ccccc3CCc3cccnc32)CC1", "note": "[Azatadine dimaleate]", "values": [{"measurement": "scaled lipid accumulation score", "setting": "[3]", "value": 0.004}, {"measurement": "scaled lipid accumulation score", "setting": "[2]", "value": 0.221}]}, {"smiles": "Cl[H].CN1CC\\C(=C(/c2c(cccc2)C=C3)\\c(cccc4)c34)\\CC1", "note": "[Cyproheptadine hydrochloride]", "values": [{"measurement": "scaled lipid accumulation score", "setting": "[2]", "value": "1.04 (active)"}]}, {"smiles": "CN1CCC(=C2c3ccccc3C=Cc3ccccc32)CC1", "values": [{"measurement": "scaled lipid accumulation score", "setting": "[2]", "value": "1.32 (active)"}]}, {"smiles": "CN1CCC(=C2c3ccccc3CCc3cccnc32)CC1", "values": [{"measurement": "scaled lipid accumulation score", "setting": "[2]", "value": 0.464}]}, {"smiles": "CN1CCC(=C2c3ccccc3C=Cc3ccccc32)CC1", "note": "[Cyproheptadine hydrochloride]", "values": [{"measurement": "scaled lipid accumulation score", "setting": "library stock concentration: 6.2 mM", "value": 0.686}]}, {"smiles": "CN1CCC(=C2c3ccccc3Sc3ccccc32)CC1", "note": "[Pimethixene maleate]", "values": [{"measurement": "scaled lipid accumulation score", "value": 0.65}, {"measurement": "scaled lipid accumulation score", "setting": "[2]", "value": 0.656}]}, {"smiles": "CN1CCC(=C2c3ccccc3C=Cc3ccccc32)CC1", "note": "[Cyproheptadine HCl]", "values": [{"measurement": "scaled lipid accumulation score", "setting": "[3]", "value": 0.629}, {"measurement": "scaled lipid accumulation score", "setting": "[2]", "value": 0.63}]}, {"smiles": "Cl.C(=C(\\CCN(C)C1)/C1)(/c2c(cccc2)C=C3)\\c4c3cccc4", "note": "[Cyproheptadine hydrochloride]", "values": [{"measurement": "scaled lipid accumulation score", "value": "0.968 (active)"}]}, {"smiles": "CN1CCC(=C2c3ccccc3C=Cc3ccccc32)CC1", "note": "[Cyproheptadine]", "values": [{"measurement": "scaled lipid accumulation score", "setting": "library stock concentration: 7 mM", "value": 0.351}]}, {"smiles": "C(=C(/CC1)\\CCN1C)(/c2c3cccc2)\\c4c(cccc4)C=C3.Cl", "note": "[Cyproheptadine hydrochloride]", "values": [{"measurement": "scaled lipid accumulation score", "setting": "[2]", "value": "0.933 (active)"}]}, {"smiles": "C#C[C@]1(OC(C)=O)CC[C@H]2[C@@H]3CCC4=CC(=NO)CC[C@@H]4[C@H]3CC[C@@]21CC", "note": "(mixture of isomers) [Norgestimate]", "values": [{"measurement": "scaled lipid accumulation score", "setting": "library stock concentration: 5.4 mM", "value": "≤ 0"}]}, {"smiles": "CC1COCCN1c1cc(C2(S(C)(=O)=O)CC2)nc(-c2cccc3[nH]ccc23)n1", "note": "(stereo unspecified)", "values": [{"measurement": "scaled lipid accumulation score", "setting": "[3]", "value": "≤ 0"}, {"measurement": "scaled lipid accumulation score", "setting": "[2]", "value": "≤ -0.001"}]}]}
